# Assay results as given in PubChem BioAssay (Tox21).
# Inconclusive results are not listed. Where a call stands in place of a potency, no number is given. Active and inactive are the calls of the source. Calls come from the whole dose curve; as a rule, active = well fitted activation curve with a large enough effect in the repeat runs; inconclusive = weak or mixed curves; inactive = no such curve, though single readings can be large or run the other way.
# Assay: qHTS assay to identify small molecule agonists of the estrogen related receptor signaling pathway with the pleiotropic PPARgamma coactivator (PGC) (AID 1224823)
# Details: ERR/PGC reporter cell line, luciferase agonist mode; series mostly up to 46.1 µM
# Summary of the method: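 Steps: plate PGC/ERR cells at 2,000 cells/well; incubate 6 h, 37 C/5% CO2; pin-transfer compounds (DMSO); incubate 18 h, 37 C; add One-Glo; 30 min RT; read luminescence.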
# Potency is the fitted concentration of half-maximal effect.
row,Compound,Potency
1,C=CCN1CCc2c(cc(O)c(O)c2Cl)C(c2ccccc2)C1 (stereo not given),inactive
2,Oc1cc2c(cc1O)CN(C(=S)NCCc1ccc(Cl)cc1)CCC2,inactive
3,O=C1Nc2ccc(I)cc2/C1=C/c1cc(Br)c(O)c(Br)c1,inactive
4,CC(C)(C)c1ccc(S(=O)(=O)/C=C/C#N)cc1,inactive
5,CC(C)C[C@H](NC(=O)[C@@H](O)[C@H](N)Cc1ccccc1)C(=O)O,inactive
6,CCCCN(CC)c1nc(C)nc2c1c(C)cn2-c1c(C)cc(C)cc1C,inactive
7,C[C@H](Cc1ccccc1)Nc1ncnc2c1ncn2[C@@H]1O[C@H](CO)C(O)[C@H]1O (stereo not given in full),10.2 µM (active)
8,CN(C)c1cc2c(Nc3ccc4c(cnn4Cc4ccccc4)c3)ncnc2cn1,inactive
9,CCOC(=O)[C@H](CCc1ccccc1)N[C@@H](C)C(=O)N1[C@H](C(=O)O)C[C@H]2CCCC[C@@H]21,inactive
10,COc1cccc2c1[C@@H]1CN(CCCCn3c(=O)[nH]c4c(sc5ncc(-c6ccccc6)nc54)c3=O)C[C@@H]1CO2,inactive
11,CN[C@H](CC(C)C)C(=O)N[C@H]1C(=O)N[C@@H](CC(N)=O)C(=O)N[C@H]2C(=O)N[C@H]3C(=O)N[C@H](C(=O)N[C@H](C(=O)O)c4cc(O)cc(O)c4-c4cc3ccc4O)[C@H](O)c3ccc(c(Cl)c3)Oc3cc2cc(c3O[C@@H]2O[C@H](CO)[C@@H](O)[C@H](O)[C@H]2O[C@H]2C[C@](C)(N)[C@H](O)[C@H](C)O2)Oc2ccc(cc2Cl)[C@H]1O,inactive
12,CN(C)C(=O)[C@H](O)[C@H](Cc1ccccc1)NC(=O)c1cc2cc(Cl)ccc2[nH]1,inactive
13,CCCC(=O)NCCc1c2n(c3ccc(OC)cc13)CCCc1ccccc1-2,inactive
14,CCc1ccc(/C=C2/SC(=S)NC2=O)cc1,inactive
15,O=C(Nc1ccncc1)c1cc([N+](=O)[O-])ccc1Cl,inactive
16,Cc1nn(-c2ccccc2)c(C)c1/C=N/N1CCN(Cc2ccccc2)CC1,inactive
17,COc1cc(OC)cc(-c2cc3cnc(N)nc3nc2NC(=O)NC(C)(C)C)c1,inactive
18,COc1cc(OC)c(/C=C2/C(=O)Nc3ccccc32)c(OC)c1,inactive

row,Compound,Potency
1,O=C(NOCC1CC1)c1cc(Br)c(F)c(F)c1Nc1ccc(I)cc1Cl,inactive
2,COC(=O)C1=C(C)NC(C)=C(C(=O)OC)C1c1cccc(NC(=O)NCCCN2CCC(c3cccc(OC)c3)CC2)c1,inactive
3,Cc1ccc(S(=O)(=O)N[C@@H](Cc2ccccc2)C(=O)CCl)cc1,inactive
4,O=C(c1ccc(Cl)cc1)N1CCN(c2ccc([N+](=O)[O-])c3ncccc23)CC1,inactive
5,C[C@H](Cc1ccc(O)c(O)c1)[C@@H](C)Cc1ccc(O)c(O)c1,inactive
6,CCCCOC(=O)NS(=O)(=O)c1sc(CC(C)C)cc1-c1ccc(Cn2c(CC)nc3c(C)cc(C)nc32)cc1,inactive
7,CN(C)S(=O)(=O)c1ccc2c(c1)/C(=C/c1cc3c([nH]1)CCCC3)C(=O)N2,23.7 µM (active)
8,Oc1cc2c(c(Cl)c1O)CCNCC2c1ccccc1 (stereo not given),inactive
9,C=C1C(=O)O[C@@H]2[C@H]3O[C@]3(C)CCC=C(C)CC[C@@H]12,inactive
10,CC1(C)C(=O)N(CCN2CCC(C(=O)c3ccc(F)cc3)CC2)c2ccccc21,inactive
11,CCN(CC)CCOC(=O)c1cc(Cl)c(N)cc1OC,inactive
12,O=[N+]([O-])c1ccc(-c2nc(-c3ccc(F)cc3)c(-c3ccncc3)[nH]2)cc1,inactive
13,CN1CCC2(CCN3CCc4c(oc5ccccc45)C3C2)N(C)C1=O (stereo not given),inactive
14,CCCCCCCCCCC(C)(C)C(=O)Nc1c(OC)cc(OC)cc1OC,inactive
15,COC1=C(OC)C(=O)c2ccccc2C1=O,inactive
16,CCN(c1nc(N)c(C(=O)N=C(N)N)nc1Cl)C(C)C,inactive
17,Cn1c(=O)c(-c2c(Cl)cccc2Cl)cc2cnc(Nc3ccc(N4CCOCC4)cc3)nc21,0.0531 µM (active)
